Source: the supplement of paper PMC11732987, “Enantioselective OTUD7B fragment discovery through chemoproteomics screening and high-throughput optimisation” (Communications Chemistry, 2025)

Key:
Assay in all cases: log2 ratio of Biotin-Ahx-Ub-VS probe labelling (fragment/DMSO); higher = less target engagement (more negative = stronger competition), active = hit call of the paper (q ≤ 0.05, log2 ratio ≤ -1)
Conditions in all cases: compound concentration: 200 uM; treatment time: 3 h
OTUD6B = target: T1, OTUD6B (UniProt Q8N6M0)
T1 sequence (whole entry): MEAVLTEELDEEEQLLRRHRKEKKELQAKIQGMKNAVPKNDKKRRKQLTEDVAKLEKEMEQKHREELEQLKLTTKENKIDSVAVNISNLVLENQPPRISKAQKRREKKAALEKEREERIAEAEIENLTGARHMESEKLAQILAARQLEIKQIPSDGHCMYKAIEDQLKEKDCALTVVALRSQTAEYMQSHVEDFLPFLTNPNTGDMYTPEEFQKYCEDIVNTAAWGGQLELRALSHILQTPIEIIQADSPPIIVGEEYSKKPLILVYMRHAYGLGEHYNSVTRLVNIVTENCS
Outline: (§1)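 Labelled DUBs from HEK293T lysate were NeutrAvidin-enriched, digested with LysC and trypsin, and run by diaPASEF LC-MS/MS. Before that, each 495 µg sample in Tris/CHAPS/IGEPAL buffer with protease inhibitors was treated in triplicate with fragment at 200 µM or vehicle for 3 h, then with Biotin-Ahx-Ub-VS at 0.5 µM final for 1 h. Values are average log2 ratios of fragment over vehicle by unpaired t-test, based on global-median-normalised Spectronaut label-free quantities from proteins with ≥2 unique peptides.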

OTUD7B = target: T2, OTUD7B (UniProt Q6GQQ9)
T2 sequence (whole entry): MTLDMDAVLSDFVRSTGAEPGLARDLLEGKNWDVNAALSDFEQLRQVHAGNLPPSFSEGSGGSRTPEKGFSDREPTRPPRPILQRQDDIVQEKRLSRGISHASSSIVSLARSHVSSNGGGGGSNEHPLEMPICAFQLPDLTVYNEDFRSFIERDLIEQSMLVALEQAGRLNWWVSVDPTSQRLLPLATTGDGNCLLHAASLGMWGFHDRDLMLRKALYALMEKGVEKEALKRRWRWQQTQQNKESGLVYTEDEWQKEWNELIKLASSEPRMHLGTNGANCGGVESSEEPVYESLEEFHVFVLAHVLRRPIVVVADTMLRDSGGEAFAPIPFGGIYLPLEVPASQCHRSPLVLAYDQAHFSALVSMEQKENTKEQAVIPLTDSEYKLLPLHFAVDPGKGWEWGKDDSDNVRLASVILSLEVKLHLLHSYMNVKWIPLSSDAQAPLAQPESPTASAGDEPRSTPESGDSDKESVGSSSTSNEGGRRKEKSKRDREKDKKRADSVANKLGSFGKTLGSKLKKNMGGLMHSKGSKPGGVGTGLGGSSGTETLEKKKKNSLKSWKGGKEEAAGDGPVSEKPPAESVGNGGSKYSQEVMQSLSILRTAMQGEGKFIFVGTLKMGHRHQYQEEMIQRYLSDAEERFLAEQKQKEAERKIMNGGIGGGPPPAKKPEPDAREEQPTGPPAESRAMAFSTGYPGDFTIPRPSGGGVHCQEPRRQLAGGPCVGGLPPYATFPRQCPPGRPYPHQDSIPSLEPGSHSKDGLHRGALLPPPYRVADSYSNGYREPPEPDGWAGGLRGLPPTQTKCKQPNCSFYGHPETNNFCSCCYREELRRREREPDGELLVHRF
Outline: as §1

PRPF8 = PRPF8 (UniProt Q6P2Q9)
Outline: as §1

PSMD7 = target: T3, PSMD7 (UniProt P51665)
T3 sequence (whole entry): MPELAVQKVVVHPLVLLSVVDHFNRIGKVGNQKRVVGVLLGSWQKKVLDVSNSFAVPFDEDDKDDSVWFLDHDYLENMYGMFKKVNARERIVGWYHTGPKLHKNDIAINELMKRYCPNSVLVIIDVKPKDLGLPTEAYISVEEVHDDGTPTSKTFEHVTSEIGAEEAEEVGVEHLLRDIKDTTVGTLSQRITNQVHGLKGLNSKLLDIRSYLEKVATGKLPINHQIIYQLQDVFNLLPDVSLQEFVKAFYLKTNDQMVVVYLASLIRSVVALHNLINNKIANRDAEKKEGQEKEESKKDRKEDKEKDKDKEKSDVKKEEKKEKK
Outline: as §1

UCHL1 = UCHL1 (UniProt P09936)
Sequence of UCHL1 (P09936 whole entry, looked up): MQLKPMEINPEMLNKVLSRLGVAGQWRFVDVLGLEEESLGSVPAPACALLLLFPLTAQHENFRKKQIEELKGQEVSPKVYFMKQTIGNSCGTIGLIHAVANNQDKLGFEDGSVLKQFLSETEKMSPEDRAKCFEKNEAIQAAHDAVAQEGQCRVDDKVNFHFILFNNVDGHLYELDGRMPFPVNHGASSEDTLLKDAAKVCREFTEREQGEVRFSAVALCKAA
Outline: as §1

UCHL3 = target: T4, UCHL3 (UniProt P15374)
T4 sequence (whole entry): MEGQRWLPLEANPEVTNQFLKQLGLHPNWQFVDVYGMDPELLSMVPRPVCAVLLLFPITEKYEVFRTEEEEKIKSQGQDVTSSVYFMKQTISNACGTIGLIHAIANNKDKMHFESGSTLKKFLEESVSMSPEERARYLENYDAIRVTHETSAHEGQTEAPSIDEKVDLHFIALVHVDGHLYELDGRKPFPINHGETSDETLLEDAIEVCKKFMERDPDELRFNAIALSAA
Outline: as §1

UCHL5 = target: T5, UCHL5 (UniProt Q9Y5K5)
T5 sequence (whole entry): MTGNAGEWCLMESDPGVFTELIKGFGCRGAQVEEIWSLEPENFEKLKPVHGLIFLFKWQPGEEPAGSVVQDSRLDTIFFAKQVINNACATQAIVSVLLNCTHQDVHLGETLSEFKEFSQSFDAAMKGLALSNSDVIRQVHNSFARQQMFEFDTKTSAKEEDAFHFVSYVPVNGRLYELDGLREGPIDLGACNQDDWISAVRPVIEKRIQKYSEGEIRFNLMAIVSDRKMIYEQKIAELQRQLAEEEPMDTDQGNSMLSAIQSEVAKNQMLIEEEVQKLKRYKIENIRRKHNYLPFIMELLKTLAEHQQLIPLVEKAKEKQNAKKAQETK
Outline: as §1

USP10 = USP10 (UniProt Q14694)
Sequence of USP10 (Q14694 whole entry): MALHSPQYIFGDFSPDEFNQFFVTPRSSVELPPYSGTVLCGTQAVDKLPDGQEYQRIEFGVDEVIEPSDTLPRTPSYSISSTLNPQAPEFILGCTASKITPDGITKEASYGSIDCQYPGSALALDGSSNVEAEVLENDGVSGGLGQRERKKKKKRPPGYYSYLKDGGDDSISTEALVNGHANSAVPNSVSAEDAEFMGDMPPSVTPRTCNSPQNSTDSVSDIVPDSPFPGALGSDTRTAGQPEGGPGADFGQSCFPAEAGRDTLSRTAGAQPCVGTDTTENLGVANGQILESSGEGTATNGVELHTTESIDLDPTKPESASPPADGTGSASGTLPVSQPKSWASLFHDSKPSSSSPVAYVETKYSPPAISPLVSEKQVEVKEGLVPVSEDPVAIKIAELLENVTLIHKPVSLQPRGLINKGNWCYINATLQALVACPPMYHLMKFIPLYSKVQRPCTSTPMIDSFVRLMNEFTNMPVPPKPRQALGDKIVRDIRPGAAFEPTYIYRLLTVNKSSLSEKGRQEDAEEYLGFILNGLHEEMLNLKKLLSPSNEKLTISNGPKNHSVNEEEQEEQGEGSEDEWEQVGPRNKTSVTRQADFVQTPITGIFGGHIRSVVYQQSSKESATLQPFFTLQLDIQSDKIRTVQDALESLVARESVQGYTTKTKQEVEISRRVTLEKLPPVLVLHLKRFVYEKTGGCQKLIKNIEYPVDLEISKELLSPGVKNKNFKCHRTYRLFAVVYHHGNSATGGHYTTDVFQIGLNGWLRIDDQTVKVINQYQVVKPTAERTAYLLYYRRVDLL
Outline: as §1

USP15 = target: T6, USP15 (UniProt Q9Y4E8)
T6 sequence (whole entry): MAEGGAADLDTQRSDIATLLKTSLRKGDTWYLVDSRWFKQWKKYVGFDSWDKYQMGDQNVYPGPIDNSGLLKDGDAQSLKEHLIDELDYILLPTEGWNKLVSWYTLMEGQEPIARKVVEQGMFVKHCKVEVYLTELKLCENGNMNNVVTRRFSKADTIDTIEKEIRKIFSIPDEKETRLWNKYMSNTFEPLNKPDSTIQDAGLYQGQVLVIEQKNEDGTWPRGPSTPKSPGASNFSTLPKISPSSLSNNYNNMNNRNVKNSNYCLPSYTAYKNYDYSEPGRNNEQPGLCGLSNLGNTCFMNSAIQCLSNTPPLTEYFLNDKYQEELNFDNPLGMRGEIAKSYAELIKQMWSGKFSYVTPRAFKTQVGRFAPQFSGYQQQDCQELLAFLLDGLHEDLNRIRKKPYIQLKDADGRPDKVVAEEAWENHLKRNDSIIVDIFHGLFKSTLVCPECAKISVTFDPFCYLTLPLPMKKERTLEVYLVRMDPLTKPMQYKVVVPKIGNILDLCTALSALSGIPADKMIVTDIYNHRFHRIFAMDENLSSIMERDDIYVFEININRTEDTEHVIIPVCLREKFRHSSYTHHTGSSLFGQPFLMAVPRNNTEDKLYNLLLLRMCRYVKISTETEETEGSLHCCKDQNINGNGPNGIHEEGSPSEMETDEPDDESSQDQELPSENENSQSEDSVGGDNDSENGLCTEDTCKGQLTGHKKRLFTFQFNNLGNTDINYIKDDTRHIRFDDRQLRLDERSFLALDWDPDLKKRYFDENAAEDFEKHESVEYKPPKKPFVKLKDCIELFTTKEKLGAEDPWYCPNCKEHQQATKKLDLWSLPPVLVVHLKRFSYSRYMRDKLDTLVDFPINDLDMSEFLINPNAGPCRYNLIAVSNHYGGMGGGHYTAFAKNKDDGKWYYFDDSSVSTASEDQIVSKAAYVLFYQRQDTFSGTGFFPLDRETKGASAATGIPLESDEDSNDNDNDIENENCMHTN
Outline: as §1

Measured: log2 ratio of Biotin-Ahx-Ub-VS probe labelling

O=C(CCl)N1CCc2nc[nH]c2C1c1ccc(Cl)cc1 (centres undefined)
inactive: OTUD6B -0.263 | PRPF8 -0.0118 | PSMD7 -0.165 | UCHL1 -0.466 | UCHL3 0.28 | UCHL5 -0.221 | USP10 -0.161 | USP15 -0.182
active: OTUD7B -1.05
